FGF22 binding = binders of recombinant human FGF22 by thermal shift; Q9HCT0; SYPRO orange fluorescence; percent of sucrose octasulfate shift, DMSO zero; activity (Tm shift, normalised), % at 9.99 µM; 340,000 tested, 1.5% active; AID 651658;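 active = mean Tm shift, scaled 0 neutral to 100 positive control, at about 1.3% or above, every replicate too, limit read from the data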
Target sequence (Q9HCT0 whole entry, looked up): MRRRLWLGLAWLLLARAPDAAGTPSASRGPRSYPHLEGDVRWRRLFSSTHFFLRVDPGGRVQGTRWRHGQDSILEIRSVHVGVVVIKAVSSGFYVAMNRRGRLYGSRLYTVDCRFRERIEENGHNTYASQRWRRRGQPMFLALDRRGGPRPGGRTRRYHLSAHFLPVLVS
rRNA inh HTS = inhibits bacterial ribosomal RNA function over humanized ribosomes; E. coli WT GFP vs humanized-ribosome RFP mutants, fluorescence, 24 h; active compounds read low; DMSO median 0, no signal -100; GFP signal change (wild-type ribosome), % (concentration not given with the values); 350,000 tested, 1.6% active; AID 720706;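 active = significant combined selectivity score with lowered wild-type GFP, culture density cut under 30%, mutant RFP and density less affected; inactive = any of these conditions unmet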
ADAM17 inh = ADAM17 inhibition, QFRET primary screen | recombinant ADAM17, EDANS/DABCYL FRET peptide cleavage | 370,000 tested, 0.83% active | inhibition, % at 6.95 µM | AID 720648 | P78536;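 active = inhibition above the mean of compounds lying between control limits plus 3 SD, set per campaign, cut at about 8.5% in these data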
proKLK7 act = proKLK7 (human) activation, primary screen; P49862; AID 652039; activation, % at 7 µM; purified proKLK7, EDANS-DABCYL substrate fluorescence; 100% is mature enzyme control, 0% vehicle; 370,000 tested, 0.9% active;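 active = activation above the mean of all tested compounds plus 3 SD, computed per campaign excluding outliers beyond control limits, cut at about 13% in these data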
Target sequence (P49862 whole entry, looked up): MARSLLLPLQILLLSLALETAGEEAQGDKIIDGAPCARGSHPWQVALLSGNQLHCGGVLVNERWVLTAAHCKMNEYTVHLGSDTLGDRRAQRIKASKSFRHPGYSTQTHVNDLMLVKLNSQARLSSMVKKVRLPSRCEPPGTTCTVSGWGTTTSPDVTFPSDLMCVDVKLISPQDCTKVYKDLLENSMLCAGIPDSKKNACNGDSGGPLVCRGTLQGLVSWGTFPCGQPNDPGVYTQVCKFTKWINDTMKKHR
ADAM10 inh = ADAM10 inhibition, QFRET primary screen; 370,000 tested, 0.62% active; inhibition, % at 7 µM; O14672; recombinant ADAM10, EDANS/DABCYL FRET peptide cleavage, 3 h;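 active = inhibition above a per-campaign cutoff equal to the mean of compounds falling between control-based bounds plus 3 SD, cut at about 20% in these data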
ADAM10 confirm = human ADAM10 inhibition, confirmation | ADAM10 QFRET peptide cleavage, EDANS fluorescence | 2,100 tested, 1% active | inhibition, % at 6.95 µM | shares compounds with ADAM10 inh;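 active = inhibition above about 20% chosen separately for each screening run, limit read from the data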
ADAM17 ctr = counter-screen for ADAM10 exosite inhibitors: inhibitors of human ADAM17; shares compounds with ADAM10 inh; ADAM17 QFRET peptide cleavage, EDANS fluorescence; inhibition, % at 6.95 µM; 2,100 tested, 0.5% active;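 active = mean triplicate inhibition above the solvent-only control wells' mean plus 3 SD, cut at about 12% in these data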
ADAM10 counter = counter-screen for ADAM17 exosite inhibitors: inhibitors of human ADAM10 | shares compounds with ADAM17 inh | recombinant ADAM10, EDANS/DABCYL FRET peptide cleavage, 3 h | inhibition, % at 6.95 µM | 2,900 tested, 47% active;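 active = mean inhibition over the triplicate runs exceeds the activity threshold set in the earlier primary screen, cut at about 20% in these data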
ADAM17 confirm = human ADAM17 inhibition, confirmation. 2,900 tested, 65% active. inhibition, % at 6.95 µM. recombinant ADAM17, EDANS/DABCYL QFRET peptide cleavage. shares compounds with ADAM17 inh. AID 743257;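 active = mean inhibition across replicates above the hit cutoff set in the primary screen, cut at about 8.5% in these data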
Each line names hits and unclear results; the compound was inactive in the other large screens (follow-up assays come after a bar, where shown). Only some compounds are listed: those with a hit (about 3.8% of all), similar ones and a draw of the others.

C[C@H](NC(=O)c1nc[nH]c1C(=O)N[C@@H](CCCCNC(=O)OC(C)(C)C)C(=O)OC(C)(C)C)C(=O)OCc1ccccc1	ADAM17 inh 15.1, ADAM10 inh 29.3 | ADAM10 confirm inactive | ADAM17 ctr inactive | ADAM10 counter 41.8 | ADAM17 confirm 23.1
Cc1cc(C)cc(NC(=O)C(OC(=O)c2cccs2)c2ccccc2)c1 (centres undefined)	ADAM17 inh 10.9, ADAM10 inh 20.8 | ADAM10 confirm inactive | ADAM17 ctr inactive | ADAM10 counter inactive | ADAM17 confirm inactive
C[C@@H]1CN([C@H](C)CO)C(=O)c2cc(C#Cc3ccccc3)cnc2O[C@@H]1CN(C)C(=O)CCN1CCCCC1	none (no result: ADAM17 inh, proKLK7 act, ADAM10 inh)
Nc1[nH]c(C(=O)c2ccccc2)c(-c2cccc(C(F)(F)F)c2)c1C(=O)NCCc1c[nH]c2ccccc12	ADAM17 inh 9.0, ADAM10 inh 23.6 (no result: rRNA inh HTS) | ADAM10 confirm inactive | ADAM17 ctr inactive | ADAM10 counter 27.4 | ADAM17 confirm 14.5
Nc1cccc(Nc2nc(OC(C(F)(F)F)C(F)(F)F)nc(OC(C(F)(F)F)C(F)(F)F)n2)c1	ADAM17 inh 26.6, ADAM10 inh 57.8 (no result: FGF22 binding, rRNA inh HTS) | ADAM10 confirm inactive | ADAM17 ctr inactive | ADAM10 counter 60.1 | ADAM17 confirm 29.8
CCOc1ccc(N=C2SC(C(=O)Nc3ccccc3C#N)C(N)=C2C(=O)Nc2ccc(Cl)cc2)cc1 (centres undefined)	ADAM17 inh 9.4 | ADAM10 counter 21.2 | ADAM17 confirm 16.4
COc1ccc(/C=N\NC(=O)c2ccccc2)cc1COc1ccccc1	none
O=C(CSc1ccc(-c2ccco2)nn1)NCc1ccc(F)cc1	none (no result: FGF22 binding, rRNA inh HTS)
O=C(c1ccc(Cl)cc1)N1CCC(O)(CSc2ccc(Cl)cc2Cl)CC1	ADAM17 inh 9.4, ADAM10 inh 27.4 (no result: FGF22 binding, rRNA inh HTS) | ADAM10 confirm inactive | ADAM17 ctr inactive | ADAM10 counter 27.1 | ADAM17 confirm 11.2
CCC(=O)N[C@H]1C=C[C@@H](CC(=O)NCC2CC2)O[C@@H]1CO	none (no result: FGF22 binding, ADAM17 inh, proKLK7 act, ADAM10 inh)
C[C@H](CO)N1C[C@H](C)[C@@H](CN(C)C(=O)CCCN(C)C)OCCCC[C@H](C)Oc2ccc(NC(=O)CCCN(C)C)cc2C1=O	none (no result: ADAM17 inh, proKLK7 act, ADAM10 inh)
O=C(CSc1nc2ccccc2[nH]1)Nc1ccc(F)c(F)c1	ADAM17 inh 10.1, ADAM10 inh 21.4 (no result: FGF22 binding, rRNA inh HTS) | ADAM10 confirm inactive | ADAM17 ctr inactive | ADAM10 counter inactive | ADAM17 confirm inactive
CN(C)c1ccc(NS(=O)(=O)c2ccc(Cl)cc2)cc1	ADAM17 inh 13.0, ADAM10 inh 33.8 (no result: FGF22 binding, rRNA inh HTS) | ADAM10 confirm inactive | ADAM17 ctr inactive | ADAM10 counter inactive | ADAM17 confirm inactive
O=C(NNc1ccc([N+](=O)[O-])cc1[N+](=O)[O-])C1C2CCCCC21 (centres undefined)	none
O=[N+]([O-])c1cccc2nc(-c3ccccc3)c(-c3ccccc3)nc12	none
COc1ccc(C=C(c2nc3ccccc3s2)c2nc3ccccc3s2)cc1O	ADAM17 inh 8.6, ADAM10 inh 20.1 (no result: FGF22 binding, rRNA inh HTS) | ADAM10 confirm inactive | ADAM17 ctr inactive | ADAM10 counter 24.6 | ADAM17 confirm 13.9
O=[N+]([O-])c1cc(Br)c(Nc2ccccc2)c([N+](=O)[O-])c1	none
CC1(Cc2ccc(F)cc2)C(=O)Nc2ccc(S(=O)(=O)NC3CCCCC3)cc21 (centres undefined)	ADAM17 inh 9.1 | ADAM10 counter inactive | ADAM17 confirm inactive
C[C@H](CO)N1C[C@H](C)[C@@H](CN(C)S(=O)(=O)c2ccccc2F)Oc2ncc(C#Cc3ccccc3)cc2C1=O	none (no result: ADAM17 inh, proKLK7 act, ADAM10 inh)
C[C@H]1CN([C@@H](C)CO)C(=O)Cc2cc(NS(=O)(=O)c3ccc(Cl)cc3)ccc2O[C@H]1CN(C)C(=O)Nc1ccccc1	none (no result: ADAM17 inh, proKLK7 act, ADAM10 inh)
C=CC[C@@H](CC(=O)N(CCO)Cc1ccccc1)C(=O)N[C@H](COC(=O)[C@@H](CC=C)CC(=O)OC(C)(C)C)Cc1c[nH]c2ccccc12	ADAM17 inh 13.5, ADAM10 inh 24.7 | ADAM10 confirm inactive | ADAM17 ctr inactive | ADAM10 counter 32.9 | ADAM17 confirm 15.9
O=C(Nc1cc(Cl)cc(Cl)c1)c1cccc(OC(F)F)c1	ADAM17 inh 11.5, ADAM10 inh 27.4 (no result: FGF22 binding, rRNA inh HTS) | ADAM10 confirm inactive | ADAM17 ctr inactive | ADAM10 counter 23.3 | ADAM17 confirm 13.5
O=S(=O)(Nc1ccccc1)c1ccc(Oc2ncc(C(F)(F)F)cc2Cl)cc1	ADAM17 inh 12.2, ADAM10 inh 28.7 (no result: FGF22 binding, rRNA inh HTS) | ADAM10 confirm inactive | ADAM17 ctr inactive | ADAM10 counter 35.1 | ADAM17 confirm 18.6
COc1cc2c(cc1OC)C(=O)N1[C@H]3c4cc(Cl)ccc4OC[C@@H]3[C@H](c3ccccc3)[C@]1(C)C(=O)N2	ADAM17 inh 11.7, ADAM10 inh 28.9 | ADAM10 confirm inactive | ADAM17 ctr inactive | ADAM10 counter 34.4 | ADAM17 confirm 19.2
CC1CCN(c2ccc(C(=O)Nc3ccc4c(c3)OCO4)cc2[N+](=O)[O-])CC1	ADAM17 inh 8.7, ADAM10 inh 20.4 | ADAM10 confirm inactive | ADAM17 ctr inactive | ADAM10 counter 30.1 | ADAM17 confirm 15.6
Cc1ccc(NS(=O)(=O)c2ccc(C3CCCCC3)cc2)cc1	ADAM17 inh 8.9 | ADAM10 counter 38 | ADAM17 confirm 18
Cc1nc(C)c(-c2nnc(-c3ccccc3Cl)o2)cc1C(=O)NN	none
COc1ccc(NC(=O)c2ccc3c(=O)n(-c4ccc(OC)cc4OC)c(=S)[nH]c3c2)cc1	ADAM17 inh 9.1, ADAM10 inh 24.1 | ADAM10 confirm inactive | ADAM17 ctr inactive | ADAM10 counter inactive | ADAM17 confirm inactive
COc1ccc2c3c([nH]c2c1)[C@H](CO)N(Cc1ccccc1F)CC31CN(CC2CC2)C1	none (no result: FGF22 binding, ADAM17 inh, proKLK7 act, ADAM10 inh)
CCN1C(=O)c2cccc3c(NC(=O)c4ccc5c(c4)OCCO5)ccc1c23	ADAM17 inh 9.5 (no result: FGF22 binding, rRNA inh HTS) | ADAM10 counter inactive | ADAM17 confirm inactive
